Source: article PMC5540273 (PLoS ONE, 2017)

Experiments:
Conditions in all cases: concentration: 1 μM, replicates: in singlicate; n = 1
PRKD3 = system: PRKD3
PRKG1 = system: PRKG1
PRKG2 = system: PRKG2
PRKR = system: T1, PRKR
T1 construct: gene EIF2AK2

PRKX = system: PRKX
PRP4 = system: PRP4
PYK2 = system: T2, PYK2
T2 construct: gene PTK2B

QSK = system: QSK
RAF1 = system: RAF1
RET = system: RET
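Also: KINOMEscan kinase panel screen.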

| Compound | %Inh (PRKD3) | %Inh (PRKG1) | %Inh (PRKG2) | %Inh (PRKR) | %Inh (PRKX) | %Inh (PRP4) | %Inh (PYK2) | %Inh (QSK) | %Inh (RAF1) | %Inh (RET) |
| --- | --- | --- | --- | --- | --- | --- | --- | --- | --- | --- |
| CSc1ccc(NC2=C(c3ccc(Cl)cc3)C(=O)NC2=O)cc1 [SB-317658] | 0% | 6% | 0% | 0% | 0% | 0% | 0% | 0% | 13% | 7% |
| NCCC(NC(=O)c1cc(Br)c(-c2ccnc3[nH]ccc23)s1)c1ccccc1.O=C(O)C(F)(F)F.O=C(O)C(F)(F)F (stereo not shown) [GSK1307810] | 35% | 97.5% | 98.2% | 17% | 96.9% | 76% | 0% | 0% | 9% | 36% |
| COc1ccc(C2=C(Nc3cccc(O)c3)C(=O)NC2=O)cc1 [SB-390766] | 0% | 0% | 0% | 0% | 0% | 49% | 0% | 12% | 96.2% | 25% |
| N#Cc1cnc2cc(-c3cnc(CNCCN4CCOCC4)s3)ccc2c1Nc1ccc(Oc2ccccc2)cc1 [GW664114] | 9% | 0% | 0% | 4% | 4% | 51% | 4% | 0% | 0% | 60% |
| CCNc1nccc(-c2c(-c3ccc(F)cc3)ncn2C2CCN(C)CC2)n1 | 36% | 0% | 0% | 0% | 0% | 0% | 0% | 0% | 0% | 0% |
| Cl.Cl.NCC(NC(=O)c1cc(-c2cccnc2)c(-c2ccnc3[nH]ccc23)s1)c1ccccc1 (stereo not shown) [GSK1323434] | 34% | 45% | 68% | 0% | 56% | 29% | 10% | 13% | 12% | 28% |
| Cc1ccccc1CC(=O)N1CCc2cc(-c3cn(C)c4ncnc(N)c34)ccc21 [GSK2603346] | 0% | 0% | 0% | 0% | 0% | 0% | 0% | 4% | 0% | 36% |
| COc1cc(Nc2nccc(N3CCC(NC(=O)Nc4ccc5c(c4)OCO5)C3)n2)cc(OC)c1OC (stereo not shown) [GSK1379766] | 0% | 0% | 0% | 0% | 33% | 50% | 15% | 3% | 0% | 28% |
| Nc1ncnc2scc(-c3ccc(NC(=O)Cc4cc(F)ccc4F)cc3)c12.O=C(O)C(F)(F)F [SB-731254-M] | 14% | 0% | 0% | 15% | 14% | 26% | 21% | 32% | 10% | 23% |
| CN(c1ccc(NC(=O)N2CCN(CCCN3CCOCC3)CC2)cc1)c1ccnc(Nc2ccc(CS(C)(=O)=O)cc2)n1.Cl [GW830899] | 0% | 0% | 100% | 0% | 63% | 0% | 16% | 0% | 28% | 6% |
| O=C(Nc1n[nH]c2nc(-c3ccccc3)ccc12)C1CC1 [SB-708999] | 0% | 1% | 0% | 0% | 5% | 7% | 0% | 0% | 23% | 32% |
| Cc1cccc(Nc2nc(NCCN)ncc2C(N)=O)c1 [GSK1292139] | 100% | 9% | 0% | 3% | 35% | 41% | 66% | 20% | 3% | 14% |
| Cc1ccc(O)cc1Nc1ccnc2ccc(C(C)(C)C)cc12 [GW856805] | 30% | 20% | 29% | 0% | 17% | 0% | 9% | 22% | 14% | 96% |
| Fc1cc(Cl)ccc1Nc1ccnc2cc(-c3ccc(CN4CCOCC4)o3)ccc12 [GW560109] | 19% | 25% | 0% | 0% | 24% | 44% | 5% | 70% | 11% | 99.8% |
| Cc1cc(-c2ccnc(Nc3cccc(C#N)c3)n2)cc(C)c1O [GSK1440913] | 0% | 0% | 0% | 52% | 0% | 92.8% | 27% | 23% | 13% | 0% |
| O=C(Nc1c(F)cccc1F)c1cc(C(=O)c2ccccc2F)c[nH]1 [GSK1326180] | 0% | 0% | 0% | 0% | 3% | 0% | 6% | 4% | 6% | 4% |
